# TDP1 cell CPT – DT40-hTDP1 cell growth loss with CPT; chicken DT40 Tdp1-/-;hTDP1 cells + 20 nM CPT, ATP luminescence, 48 h; Potency, µM (doses to about 46.2 µM), for the others: top-dose activity change, negative = growth inhibition, most hits filed as inhibitors; 420,000 tested, 12% active; AID 686979; note: potency is the fitted concentration of half-maximal effect; nearly all actives have a fitted effect of over 55% in size
#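 Chicken DT40 Tdp1-/- cells complemented with human TDP1, 400 cells/well, exposed to compounds plus 20 nM camptothecin for at least 48 h at 37 C; viability read as ATP content by CellTiter-Glo luminescence.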
# HT1080-NT tox – kills 2HG-producing HT-1080-NT fibrosarcoma cells; HT-1080-NT fibrosarcoma viability, CellTiter-Glo ATP luminescence, 48 h; Potency, µM (doses to about 46.1 µM), for the others: at the top dose activity, negative = less viability, hits mostly cytotoxic; 360,000 tested, 1.6% active;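 note: NT is the 2HG producing partner of a matched IDH1 knockdown line; potency is the fitted concentration of half-maximal effect; 0% = DMSO-treated cells and -100% = media-only wells without cells; nearly all actives have a fitted effect of over 55% in size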
#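 Luminescent CellTiter-Glo readout after 48 hours of compound exposure at 37 degrees C defined viability of HT-1080-NT cells. Activity was normalized to DMSO wells and cell-free media wells; concentration-response curves were fitted and assigned curve classes.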
# TDP1 cell noCPT – qHTS for Inhibitors of human tyrosyl-DNA phosphodiesterase 1 (TDP1): qHTS in cells in absence of CPT; Potency, µM (series often up to 46.2 µM), inactives show at the highest dose activity change, negative = growth inhibition, most hits filed as inhibitors; DT40 Tdp1-/- hTDP1 cells, no CPT, ATP luminescence, 48 h; AID 686978, 2013; 420,000 tested, 15% active; note: potency is the fitted concentration of half-maximal effect; nearly all actives have a fitted effect of over 55% in size
#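 Readout: luminescence from CellTiter-Glo after 30 min in the dark at RT. Cells: DT40 Tdp1-/- with stable hTDP1, 400/well. Exposure: compounds alone, ≥48 hr, 37 °C.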
# IL1B secr inh – inflammasome signaling inhibition, IL-1 beta readout; THP-1 LPS/ATP IL-1B secretion, AlphaLISA, 16 h; hits give low values; activity change, % at 57.5 µM; 360,000 tested, 4.7% active; AID 743279; in the data active = activity change below about -50%; inconclusive = mostly about -30% to -49%
#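 THP-1 cells pretreated 1 hr with compounds (up to 57.5 uM final), then stimulated with LPS (250 ng/mL final) plus ATP (1.25 mM final); secreted IL-1B measured by AlphaLISA after 16 hr, decreased signal indicating inhibition.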
# HT1080 IDH1KD tx – toxicity to HT-1080 IDH1 knockdown cells (counter line) | HT-1080 IDH1 knockdown viability, ATP luminescence, 48 h | Potency, µM (top dose mostly 46.1 µM), for the others: at the highest dose activity, negative = toxicity, usual class: cytotoxic | 360,000 tested, 2% active;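 note: potency is the fitted concentration of half-maximal effect; 0% = DMSO wells and -100% = cell-free medium wells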
#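 CellTiter-Glo luminescence after 48 h compound exposure at 37 degrees C of IDH1-knockdown HT-1080 cells in 5% FBS RPMI. %Activity scaled between DMSO wells and cell-free media wells, with curves fitted and assigned curve classes.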
# ALOX12 inh – ALOX12 (human) lipoxygenase inhibition. P18054. purified 12hLO, xylenol orange hydroperoxide absorbance. Potency, µM (doses to about 108 µM), for inactives: at the highest dose activity change, negative = inhibition, usual class: inhibitors. 580,000 tested, 1.1% active. AID 1671190; note: potency is the fitted concentration of half-maximal effect
# Target sequence (P18054 whole entry, looked up): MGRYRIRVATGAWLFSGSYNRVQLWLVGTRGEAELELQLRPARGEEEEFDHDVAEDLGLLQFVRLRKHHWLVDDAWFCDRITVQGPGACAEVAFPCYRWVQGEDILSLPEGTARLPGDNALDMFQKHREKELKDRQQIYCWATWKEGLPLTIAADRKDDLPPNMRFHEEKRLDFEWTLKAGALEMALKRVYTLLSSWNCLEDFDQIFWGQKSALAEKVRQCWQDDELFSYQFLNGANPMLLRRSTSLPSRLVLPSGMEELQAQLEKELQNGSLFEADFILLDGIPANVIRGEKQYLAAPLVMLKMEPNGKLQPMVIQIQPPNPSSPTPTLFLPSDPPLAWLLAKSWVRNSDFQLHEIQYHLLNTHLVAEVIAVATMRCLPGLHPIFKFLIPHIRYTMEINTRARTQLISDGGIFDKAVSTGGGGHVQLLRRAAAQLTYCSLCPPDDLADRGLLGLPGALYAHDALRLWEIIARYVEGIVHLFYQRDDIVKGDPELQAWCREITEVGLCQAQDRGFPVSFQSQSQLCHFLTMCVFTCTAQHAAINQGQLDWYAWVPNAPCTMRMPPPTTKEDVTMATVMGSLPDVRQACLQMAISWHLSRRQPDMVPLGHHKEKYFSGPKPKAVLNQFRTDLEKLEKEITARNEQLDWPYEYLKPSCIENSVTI
#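 Purified human 12hLO at 150 nM in 25 mM Hepes, 0.01% Triton X-100, pH 7.0, preincubated 15 min at room temperature with compound. Reaction started with 40 uM arachidonic acid, 30 min at room temperature. Hydroperoxide measured by Fe-xylenol orange, 573/405 nm absorbance ratio.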
# An asterisk follows results filed as active; u = inconclusive; x = no result given; [ ] = remark or other dose. Shown is part of a subset that was picked to be rich in hits. Unless noted, calls come from the whole dose curve; as a rule, active = well fitted curve in the direction sought with a large enough effect; inconclusive = small, poorly fitted or top-dose-only effect, or another doubt; inactive = no such curve, though single readings can be large; an effect the other way counts as inactive or inconclusive. Unless noted, % is set by controls: 0 for no effect and ±100 for the full control effect.
SMILES,TDP1 cell CPT,HT1080-NT tox,TDP1 cell noCPT,IL1B secr inh,HT1080 IDH1KD tx,ALOX12 inh
Cc1nn(C)c(C)c1N1C(=O)c2cccc3c(Br)ccc(c23)C1=O,18µM*,23µM*,21µM*,-96*,u,u
O=C(C1CCC(Cn2c(=S)[nH]c3ccccc3c2=O)CC1)N1CCOCC1 (stereo not given),-2%,-2%,-25%,1,8%,-6%
CCc1nc2ccc(C(=O)NCCc3ccccn3)cn2c1N(C)Cc1ccc(N(C)C)cc1,u,19%,u,u,4%,6%
Cc1ccccc1NC(=O)CSc1cn(CC(=O)N(C(C)C)C(C)C)c2ccccc12,u,x,15µM*,x,x,0%
Cc1c(CC(=O)NCc2ccc(F)cc2)c(=O)oc2cc(O)ccc12,x,x,x,x,x,-20%
C(=C\c1ccnc2ccccc12)/c1ccc(N(Cc2ccccc2)Cc2ccccc2)cc1,13µM*,x,13µM*,x,x,x
Clc1ccc(-c2cnc3n2CCC3)cc1,-23%,35µM*,-28%,-14,u,9%
O=C(COC(=O)c1ccccc1O)Nc1ccccc1N1CCCC1=O,x,x,x,x,x,-21%
O=c1[nH]c2ccccc2nc1/C=C(\O)C(F)F,-9%,8%,-12%,4,14%,-4%
CCOc1ccc(NC(=O)C2CCN(c3nnc(-n4c(C)ccc4C)s3)CC2)cc1,23µM*,x,13µM*,x,x,-15%
CCCNc1nc(=S)n(-c2ccccc2)c(C)c1C(C)=O,-5%,4%,-6%,0,3%,u
CC1Nc2ncnc(N3CCN(c4ccccn4)CC3)c2N(Cc2ccccc2)C1=O (stereo not given),u,3%,u,-9,0%,0%
CCOC(=O)c1sc(NC(=O)Nc2cccc(Cl)c2)cc1C,10µM*,u,9.2µM*,-76*,u,-16%
CN(CC1CCCN(CCc2cccc(C(F)(F)F)c2)C1)C(=O)c1cc2ccccc2o1 (stereo not given),u,-1%,13µM*,-60*,-12%,u
C#CCNC(=O)C[C@@H]1C[C@@]2(C(=O)OC)CCCCC=C2N(Cc2ccc(Cl)cc2Cl)C1=O,u,-18%,18µM*,-19,-26%,0%
COc1cc2ccccc2cc1C(=O)N(CCN(C)C)c1nc2c(OC)ccc(OC)c2s1,u,16µM*,u,-53*,u,u
CNc1nccc(N2CCC(CC(=O)N3CCN(c4cccc(OC)c4)CC3)CC2)n1,x,x,x,x,x,56%
CCOC(=O)C1CCN(C(=O)C2CCCN(c3ncnc4c3nc3n4CCCCC3)C2)CC1 (stereo not given),u,12%,18µM*,-5,6%,35%
c1ccc(-c2ncn(CC3CCCO3)c2-c2cccc3cnccc23)cc1 (stereo not given),x,x,x,x,x,19%
CCOc1ccc(N2C(=O)C3Sc4[nH]c(=O)sc4C(/C=C/c4ccccc4)C3C2=O)cc1 (stereo not given),u,-5%,u,1,-13%,u
CCCCN(C)c1ncnc2c1cnn2-c1cccc(Cl)c1,23µM*,x,16µM*,x,x,u
CC(O)CNCCCCOc1ccc(OCc2ccccc2)cc1 (stereo not given),23µM*,u,u,-56*,-24%,2%
COc1cccc(CNC(=O)C(C)n2ccc3cc(S(=O)(=O)N4CCCCCC4)ccc32)c1 (stereo not given),5.2µM*,-6%,15µM*,-27,-3%,-4%
O=C(C[n+]1cccc(NC(=O)c2ccccc2)c1)c1ccc(NC(=O)c2ccccc2)cc1,23µM*,-8%,u,u,-11%,18%
CC(OC(=O)c1n[nH]c(=O)c2ccccc12)C(=O)Nc1cc(F)ccc1F (stereo not given),x,x,x,x,x,-22%
SMILES,TDP1 cell CPT,HT1080-NT tox,TDP1 cell noCPT,IL1B secr inh,HT1080 IDH1KD tx,ALOX12 inh
O=C(NCCc1ccccc1)c1cc(S(=O)(=O)N2CCOCC2)ccc1F,-8%,20%,-15%,11,26%,0%
COc1cccc([S+](=O)([O-])N2CCCC3(COc4ccccc4C(=O)N3)C2)c1 (stereo not given),x,x,x,x,x,99%
CCN1CCC(N(Cc2ccc3c(c2)OCO3)C(=O)Nc2ccc(Br)c(C)c2)CC1,u,x,16µM*,x,x,u
O=C(NNC(=O)c1ccc(Cl)cc1Cl)Nc1ccccc1,-1%,29%,-5%,-19,30%,-13%
O=c1c2cc(Br)ccc2nc(-c2ccc([N+](=O)[O-])cc2)n1O,u,-15%,-109%,35,-14%,-5%
CC1c2ccsc2CCN1S(=O)(=O)c1ccccc1 (stereo not given),-18%,-2%,-16%,-6,-13%,0%
Cc1nccn1-c1ccc(CNC(=O)C(c2ccccc2F)N(C)C)cc1 (stereo not given),x,x,x,x,x,32%
COc1ccc(-c2cc(-c3cccnc3)cn3cncc23)cc1,x,x,x,x,x,-17%[176 µM]
Cc1ccc(S(=O)(=O)NC(=O)C2(C)CCN2C(=O)c2cccc(F)c2)cc1 (stereo not given),1%,23%,4%,0,0%,35µM*
COc1ccccc1/C=C/C1C(C(=O)OCC(C)C)=C(C)N=C2SCCC(=O)N21 (stereo not given),2%,-21%,4%,-69*,-25%,3%
CS(=O)(=O)c1ccc(NC(=O)CN(Cc2cccs2)CC2CCCO2)cc1 (stereo not given),x,x,x,x,x,37%
COc1ccccc1CCNC(=O)c1cc(-c2ccncc2)nc2ccc(Br)cc12,u,1%,21µM*,-3,-4%,-9%
Cc1[nH]c(-c2ccc(F)cc2)cc1C(=O)N1CCN(c2cccc(Cl)c2)CC1,-8%,u,16µM*,-87*,u,-11%
Cc1ccccc1C(=O)N1CCC(C(=O)NCc2ccc(Cl)cc2)CC1,u,1%,u,22,0%,-1%
CN(C)S(=O)(=O)c1ccc2oc(SCC(=O)c3c(N)n(C4CC4)c(=O)[nH]c3=O)nc2c1,-8%,10%,4.1µM*,22,0%,2%
COc1cc(CC(=O)NC(c2ccccc2)c2ccccc2)cc(OC)c1OC,15µM*,3%,13µM*,28,11%,13%
Cc1ccc(OCc2cc(=O)n3oc(C)cc3n2)c(NC(=O)COc2cccc(C(F)(F)F)c2)c1,x,x,x,x,x,-3%
O=C(NCc1ccccc1)C(c1cccc2ccccc12)n1c(=O)c(-c2cc3ccccc3[nH]2)nc2ccccc21 (stereo not given),15µM*,-2%,u,55,-12%,-12%
